Measured values reported in PubChem BioAssay AID463173 (ICCB-Longwood Screening Facility, Harvard Medical School, 2010).
The whole screen tested about 52,000 compounds, of which about 4,300 (8.3%) were called active. Many of the other results were omitted from the sample, so actives are more common in it than they were. A number with no mark means an inactive call. Cut-off read from the data, not from the text of the source: active = survival mostly below about 52% (no sharp cut-off); inactive = mostly above about 56%.

Each molecule was assayed on DeltatarO mutant (assay: growth inhibition of S. aureus wild type versus tarO mutant, primary screen, teichoic acid synthesis inhibitors, RN4220, OD600 (AID 463173)). Details: OD600, 18 h, active compounds read low, screened at 18.75 µg/mL (by protocol).

First: O=C(CC1COc2ccccc2O1)NCCc1ccccc1 (stereo unspecified)
Second: O=C(NCc1ccccc1)c1c2c(nc3ccccc13)C(=O)N(C1CCCCC1)C2
The survival of the first is higher: 87% for the first, 69% for the second.

First: CCOC(=O)c1c(NC(=O)CSc2cn(CCNC(=O)c3ccc(OCC)cc3)c3ccccc23)sc2c1CCC2
Second: CCOc1ccc(C(=O)c2cn(CC(=O)Nc3ccc(F)c(F)c3)c3cc4c(cc3c2=O)OCCO4)cc1
The survival of the first is lower: 91% for the first, 130% for the second.

First: COc1ccc(OC)c(CCNC(=O)c2cc3c(-c4ccccc4F)nn(C)c3s2)c1
Second: CCOc1ccc(-c2nnc(SCC(=O)NCc3ccccc3)nc2-c2ccc(OCC)c(OC)c2)cc1OC
The survival of the first is lower: 54% for the first, 80% for the second.

Going from `CCc1cc2c(cc3c(=O)n(CCCC(=O)NCc4cccc(Cl)c4)ncn32)s1` to `O=C(NCc1cccc(Cl)c1)c1c2c(nc3ccccc13)C(=O)N(C1CCCCC1)C2`, the survival rises from 67% to 144%.

Compared with `CCOc1ccc(S(=O)(=O)N(CC(=O)Nc2ccc3c(c2)OCO3)c2ccc(C)cc2)cc1`, `CCCn1c(-c2ccc(S(=O)(=O)N3CCOCC3)cc2)csc1=Nc1ccc(OCC)cc1` is higher in survival: 50% for the first, 70% for the second.

First: COCCCNC(=O)N1[C@H](c2cccs2)[C@@H](C)C(=O)[C@@H](C)[C@@H]1c1cccs1
Second: CC(C)CCNC(=O)c1c2c(nc3ccccc13)C(=O)N(C1CCCCC1)C2
The survival of the first is lower: 47% for the first, 101% for the second.

First: COc1ccc(OCCCn2c(C3CC(=O)N(c4ccc(F)cc4)C3)nc3ccccc32)cc1 (stereo unspecified)
Second: CCOc1ccc(N2CC(c3nc4ccccc4n3CCCCOc3ccc(OC)cc3)CC2=O)cc1 (stereo unspecified)
The survival of the first is higher: 66% for the first, 55% for the second.

First: O=C1CC(c2nc3ccccc3n2CCCOc2ccccc2)CN1c1ccc(F)cc1 (stereo unspecified)
Second: CCOc1ccc(N2CC(c3nc4ccccc4n3CCCOc3ccccc3OC)CC2=O)cc1 (stereo unspecified)
The survival of the first is higher: 97% for the first, 81% for the second.

First: CCOc1ccc(N2CC(c3nc4ccccc4n3CCOc3ccccc3OC)CC2=O)cc1 (stereo unspecified)
Second: COc1ccccc1NC(=O)Cn1c(SCC(=O)N(C)c2ccccc2)nc2ccccc21
The survival of the first is lower: 46% for the first, 119% for the second.

Compared with `CCC1CN(C(=O)N2CCC(C(=O)Nc3cc(C)ccc3C)CC2)c2ccccc2O1` (stereo unspecified), `Cc1cccc(NC(=O)Cn2cc(C(=O)C3CCCCC3)c3ccccc32)c1C` is lower in survival: 98% for the first, 63% for the second.

Compared with `Cc1[nH]c2ccc(-c3nnc(SCC(=O)N4CCc5ccccc54)o3)cc2c1C`, `CCN(C(=O)CSc1nnc(Cn2nnc3ccccc32)o1)c1nc(-c2ccccc2)cs1` is lower in survival: 84% for the first, 80% for the second.

Going from `COc1ccc(C2C(C(=O)Nc3cccnc3)=C(C)Nc3nc(SCc4ccccc4)nn32)cc1` (stereo unspecified) to `COc1ccc(NC(=O)C2Cc3ccccc3N2C(=O)c2ccccc2)c(OC)c1` (stereo unspecified), the survival rises from 57% to 80%.

First: COc1ccc(NC(=O)C2CCN(S(=O)(=O)c3ccc4[nH]c5c(c4c3)CCCCC5)CC2)cc1
Second: COc1ccc(CNC(=O)c2c3c(nc4ccccc24)C(=O)N(C2CCCCC2)C3)cc1
The survival of the first is higher: 113% for the first, 83% for the second.

Going from `COc1ccc2cc3cc(C(=O)N4CCN(c5cccc(C(F)(F)F)c5)CC4)sc3nc2c1` to `COc1ccc(S(=O)(=O)Cc2ccc(C(=O)N3CCN(c4cc(C)ccc4C)CC3)o2)cc1`, the survival rises from 119% to 130%.

First: CC(C)OCC(O)Cn1c2ccccc2c2ccccc21 (stereo unspecified)
Second: Cc1cccc(N(CC(O)Cn2c3ccccc3c3ccccc32)S(=O)(=O)c2ccc(F)cc2)c1 (stereo unspecified)
The survival of the first is higher: 80% for the first, 58% for the second.

Compared with `CCCN(CCC)S(=O)(=O)c1ccc(C)cc1`, `CCNc1sc(S(C)(=O)=O)nc1S(=O)(=O)c1ccc(C)cc1` is higher in survival: 97% for the first, 125% for the second.

Compared with `O=C(CSc1ccccc1)Nc1c[nH]c(=O)[nH]c1=O`, `CCc1ccccc1NC(=O)Cn1nc(C(F)(F)F)c2c1CCC2` is lower in survival: 78% for the first, 75% for the second.

Compared with `Cc1ccc(C)c(NC(=O)c2cc(=O)c3cc(C)cc(C)c3o2)c1`, `Cc1ccc(S(=O)(=O)Nc2c(C)nc3nc(C)[nH]n3c2=O)c(C)c1` is higher in survival: 70% for the first, 117% for the second.

First: Cc1cccc(-c2nnn3c2nc(NCc2ccccc2)c2ccccc23)c1
Second: Cc1nnc2c3ccccc3nc(N3CCN(c4ccccc4)CC3)n12
The survival of the first is higher: 97% for the first, 77% for the second.

Going from `Nc1ncnc2nc(SCC(=O)O)[nH]c12` to `Cc1ccc(CNC(=O)c2nc(SCc3ccccc3C)ncc2Cl)cc1`, the survival falls from 86% to 76%.

First: Cc1ccccc1-c1nn2c(=O)cc(CN3CCN(C(=O)c4ccc(C(C)(C)C)cc4)CC3)nc2s1
Second: Cc1ccc(Cl)cc1N1CCN(C(=O)c2ccc3c(c2)N(Cc2ccccc2)CCS3)CC1
The survival of the first is higher: 97% for the first, 74% for the second.

First: COc1cc(OC)cc(C(=O)N2CCN(C(=O)COc3ccc(C)cc3)CC2)c1
Second: COc1ccc(OCC(=O)N2CCN(C(=O)c3cccc(OC)c3)CC2)cc1
The survival of the first is lower: 57% for the first, 72% for the second.

First: N#CC1=C(N)N(c2ccc(Cl)cc2)C2=C(C(=O)CCC2)C1c1cc(CN2CCOCC2)cs1 (stereo unspecified)
Second: CC(C)Cn1c(-c2ccc(S(=O)(=O)N3CCOCC3)cc2)csc1=Nc1cc(Cl)ccc1Cl
The survival of the first is lower: 59% for the first, 82% for the second.

Going from `O=c1c2c(-c3ccc(Cl)cc3)ccnc2[nH]n1-c1ccccc1` to `COc1ccccc1-c1ccnc2[nH]n(-c3ccccc3)c(=O)c12`, the survival falls from 67% to 64%.

First: CC(C)C(c1nnnn1Cc1ccccc1)N1CCN(c2ccccc2)CC1 (stereo unspecified)
Second: CCC(c1nnnn1Cc1ccccc1)N1CCN(c2cccc(Cl)c2)CC1 (stereo unspecified)
The survival of the first is lower: 87% for the first, 89% for the second.

First: CC(C)Cn1c(-c2ccc(S(=O)(=O)N3CCCC3)cc2)csc1=Nc1ccccc1
Second: CCn1c(-c2ccc(S(=O)(=O)N3CCOCC3)cc2)csc1=Nc1ccc(C)c(Cl)c1
The survival of the first is lower: 58% for the first, 73% for the second.

Compared with `CS(=O)(=O)N(CC(=O)O)c1ccc(Cl)cc1`, `O=C(CCS(=O)(=O)c1cccc2nonc12)Nc1ccc(F)cc1F` is higher in survival: 105% for the first, 124% for the second.

Going from `COc1ccc(-c2nc(SCC(=O)NC3CCCC3)c(-c3ccc(OC)cc3)[nH]2)cc1` to `Cc1ccc(CNC(=O)c2c3c(nc4ccccc24)C(=O)N(C2CCCCC2)C3)cc1`, the survival rises from 71% to 91%.

Compared with `Cc1ccc(CN2CCSc3ccc(C(=O)N4CCN(c5ccccc5)CC4)cc32)cc1`, `Cc1ccc(CN2CCSc3ccc(C(=O)N4CCN(c5ccc(Cl)cc5)CC4)cc32)cc1` is higher in survival: 63% for the first, 72% for the second.

Going from `Cc1ccc(Cl)cc1N1CCN(C(=O)c2ccc3c(c2)N(Cc2ccc(F)cc2)CCS3)CC1` to `O=C(NCc1ccc(F)cc1)c1c2c(nc3ccccc13)C(=O)N(C1CCCCC1)C2`, the survival rises from 73% to 102%.

First: CCc1ccccc1NC(=O)Cn1nc(C(F)(F)F)c2c1CCCC2
Second: COc1ccc(Cl)cc1NC(=O)Cn1nc(C(F)(F)F)c2c1CCC2
The survival of the first is higher: 77% for the first, 72% for the second.

Compared with `COc1cc(NC(=O)Cn2nc(C(F)(F)F)c3c2CCCC3)c(OC)cc1Cl`, `O=C(Cn1nnc(-c2cccc(C(F)(F)F)c2)n1)NCc1ccc(F)cc1` is lower in survival: 78% for the first, 77% for the second.

Going from `FC(F)(F)c1nnc2c3ccccc3c(Cl)nn12` to `CCNc1nc(Oc2ccc(=O)n(-c3ccccc3)n2)nc(N(C)C)n1`, the survival falls from 95% to 84%.

First: CCc1ccc(NC(=O)C(=O)NCC(c2cccnc2)N2CCc3ccccc3C2)cc1 (stereo unspecified)
Second: CCc1ccc(OCC(=O)Nc2c(C(=O)c3ccc(Br)cc3)oc3ccccc23)cc1
The survival of the first is lower: 64% for the first, 85% for the second.

Compared with `CCOc1ccccc1N(C)C(=O)c1c2c(nc3ccccc13)C(=O)N(C1CCCCC1)C2`, `CCCNC(=O)c1c2c(nc3ccccc13)C(=O)N(C1CCCCC1)C2` is lower in survival: 92% for the first, 75% for the second.

For `CCOc1ccc(N2CC(c3nc4ccccc4n3CCOc3ccc(OC)cc3)CC2=O)cc1` (stereo unspecified), the survival was 47% (active).
`CCOc1ccc(N2CC(c3nc4ccccc4n3CCC3CCCCC3)CC2=O)cc1` (stereo unspecified) was tested, and the survival was 33% (active).
For `COc1ccc(OCCn2c(C3CC(=O)N(c4ccc(F)cc4)C3)nc3ccccc32)cc1` (stereo unspecified), the survival was 59% (active).
For `CCOc1ccc(N2CC(c3nc4ccccc4n3CCCOc3ccc(OC)cc3)CC2=O)cc1` (stereo unspecified), the survival was 44% (active).
`OCCN(CCO)CC(O)Cn1c2ccc(Br)cc2c2cc(Br)ccc21` (stereo unspecified) was tested, and the survival was 2% (active).
For `CCNc1nc(NCC)nc(N(n2cnnc2)S(=O)(=O)c2ccc(C)cc2)n1`, the survival was 1% (active).
`Nc1ncnc2nc(SCCO)[nH]c12` was tested, and the survival was 63% (active).
`COc1cc(OC)cc(C(=O)N2CCN(C(=O)COc3ccccc3)CC2)c1` was tested, and the survival was 54% (active).
`Cc1ccccc1-c1ccnc2[nH]n(-c3ccccc3)c(=O)c12` was tested, and the survival was 47% (active).
`CCCC(c1nnnn1Cc1ccccc1)N1CCN(c2ccccc2)CC1` (stereo unspecified) was tested, and the survival was 42% (active).
In the case of `COCCCn1c(-c2ccc(S(=O)(=O)N3CCOCC3)cc2)csc1=Nc1ccccc1`, the survival is reported as 52% (active).
In the case of `CCCCn1c(-c2ccc(S(=O)(=O)N3CCOCC3)cc2)csc1=Nc1ccccc1`, the survival is reported as 48% (active).
With `Cc1ccc(CN2CCSc3ccc(C(=O)N4CCN(c5cccc(C)c5C)CC4)cc32)cc1` the survival was 27% (active).
`Cc1ccc(CN2CCSc3ccc(C(=O)N4CCN(c5cc(C)ccc5C)CC4)cc32)cc1` was tested, and the survival was 25% (active).
For `COc1ccc(Cl)cc1NC(=O)Cn1nc(C(F)(F)F)c2c1CCCC2`, the survival was 35% (active).
With `COC(=O)c1ccccc1NC(=O)Cn1nc(C(F)(F)F)c2c1CCCC2` the survival was 5% (active).
In the case of `FC(F)(F)c1nnc2c3ccccc3nc(-c3ccccc3)n12`, the survival is reported as 29% (active).
With `CN(C(=O)c1c2c(nc3ccccc13)C(=O)N(C1CCCCC1)C2)c1ccc(F)cc1` the survival was 0% (active).
With `CC(C)OCCCNC(=O)c1c2c(nc3ccccc13)C(=O)N(C1CCCCC1)C2` the survival was 25% (active).
For `CCc1ccc(CNC(=O)c2c3c(nc4ccccc24)C(=O)N(C2CCCCC2)C3)cc1`, the survival was 37% (active).
With `COc1cccc(CNC(=O)c2c3c(nc4ccccc24)C(=O)N(C2CCCCC2)C3)c1` the survival was 46% (active).
